A selection: hits, their analogues and other compounds. The true share with any hit is near 3.5%.
3CLpro inhibitor: SARS-CoV 3CLpro protease inhibition | P0C6X7 | recombinant SARS-CoV 3CLpro, quenched FRET peptide cleavage | inhibition, % at 6 µM | 290,000 compounds, 0.14% hits | AID 1706; in the data active = inhibition above about 12%
BoNT A protease: BoNT A light chain protease inhibition. inhibition, % at 10 µM. multiplex microsphere protease substrate cleavage, flow cytometry. 360,000 compounds, 0.17% hits. AID 588499; also: plate controls were buffer without enzyme for full effect and enzyme alone for no effect
BoNT F protease: blocks Botulinum neurotoxin F light chain protease | 360,000 compounds, 0.22% hits | Multiplex microsphere protease cleavage assay, flow cytometry | AID 588497 | inhibition, % at 10 µM; in the data active = inhibition above about 35%, passing the limit was not always enough; inconclusive = no clear call, values can overlap the other calls; also: plate controls were buffer without enzyme for full effect and enzyme alone for no effect
Anthrax LF prot: inhibitors of Bacillus anthracis lethal factor protease; 360,000 compounds, 0.12% hits; P15917; multiplex microsphere protease cleavage assay, LF; inhibition, % at 10 µM; also: plate controls were buffer without enzyme for full effect and enzyme alone for no effect
Target sequence (P15917 whole entry, looked up): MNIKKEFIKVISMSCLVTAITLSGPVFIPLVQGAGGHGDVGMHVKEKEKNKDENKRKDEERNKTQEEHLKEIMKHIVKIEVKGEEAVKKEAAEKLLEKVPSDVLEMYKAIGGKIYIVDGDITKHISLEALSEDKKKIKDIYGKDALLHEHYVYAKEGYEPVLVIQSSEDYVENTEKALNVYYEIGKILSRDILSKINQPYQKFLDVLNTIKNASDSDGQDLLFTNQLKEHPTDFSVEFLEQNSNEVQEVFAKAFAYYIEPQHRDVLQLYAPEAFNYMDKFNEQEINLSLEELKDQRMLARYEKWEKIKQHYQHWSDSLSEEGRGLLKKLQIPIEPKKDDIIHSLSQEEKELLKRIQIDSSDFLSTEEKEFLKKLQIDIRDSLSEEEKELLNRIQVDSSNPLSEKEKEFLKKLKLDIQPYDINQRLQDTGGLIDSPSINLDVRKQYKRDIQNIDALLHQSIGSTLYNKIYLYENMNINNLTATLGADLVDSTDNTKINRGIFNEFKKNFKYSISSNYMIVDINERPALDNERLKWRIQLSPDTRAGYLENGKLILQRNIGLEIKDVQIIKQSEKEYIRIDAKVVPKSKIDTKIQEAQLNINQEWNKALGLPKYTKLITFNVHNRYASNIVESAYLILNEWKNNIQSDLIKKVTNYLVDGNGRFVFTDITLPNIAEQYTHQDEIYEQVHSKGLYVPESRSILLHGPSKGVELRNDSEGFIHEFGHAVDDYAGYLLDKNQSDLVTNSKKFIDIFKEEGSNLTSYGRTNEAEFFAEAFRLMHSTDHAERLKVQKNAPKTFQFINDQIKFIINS
Bead autofluor: counter-screen for toxin protease inhibitors: compound fluorescence. compound autofluorescence counterscreen, microsphere flow cytometry; stronger effect = higher value. fluorescence intensity (concentration not given with the values). 360,000 compounds, 3.1% hits. AID 624483; in the data active = fluorescence intensity above about 16000; inconclusive = no clear call, values can overlap the other calls
* hit, by the source's call; ? = inconclusive; . = not tested or not shown. Rule as the data show it, unless noted: active = inhibition above about 30%; inconclusive = no clear call, values can overlap the other calls; inactive = below that.

SMILES	3CLpro inhibitor	BoNT A protease	BoNT F protease	Anthrax LF prot	Bead autofluor
CCN(CC(=O)Nc1c(F)cccc1F)C(=O)C1Cc2ccccc2CN1S(=O)(=O)CC (centres undefined)	.	-49	-71	-11	16229*
Cc1cccc(OCCCn2ccnc2)c1	3	?	-2	-2	21296*
CCOc1ccc(OCC)c(NC(=O)CN(C)S(=O)(=O)c2ccc3nc(C)sc3c2)c1	0	0	-13	-2	10921
CC(C)(C)c1ccccc1NC(=O)c1cccnc1	-4	?	-3	0	16565*
CC(C)(C)c1ccccc1OCCCCCNCCO	-7	12	10	-11	18177*
Cc1cc(-c2csc(NC(=O)c3cc4ccccc4o3)n2)c(C)n1C	-4	0	-3	7	23885*
CCOc1ccc(N/C=C/C(=O)c2ccc(C)cc2)c([N+](=O)[O-])c1	-1	0	2	1	2449
Cc1cc(=O)oc2cc(O[C@@H]3O[C@H](CO)[C@@H](O)[C@H](O)[C@H]3O)ccc12	-4	0	-9	-10	3529
CCCCn1c(O)c(C(CC)=Nc2ccc3c(c2)CCC3)c(=O)[nH]c1=O	-4	8	9	-12	16607*
CCOc1ccccc1C(=O)N(Cc1ccco1)C1CCS(=O)(=O)C1 (centres undefined)	4	0	25	5	3990
COC(=O)Cn1c(=O)c2c(nc(Br)n2CC(=O)OC)n(C)c1=O	-4	3	2	-3	22104*
Cc1cccc(Cn2ncc(Cl)c(Cl)c2=O)c1	-1	0	0	1	16414*
CCOc1ccc(S(=O)(=O)NCc2ccccn2)cc1	2	0	-4	1	13165
CCOCc1nnc(NC(=O)COC)s1	-5	-2	-4	-1	23993*
CC(OC1=CC(=O)CCC1)C(=O)c1ccccc1 (centres undefined)	1	2	3	0	20377*
O=C(CCS(=O)(=O)c1ccccc1)Nc1ccc(N2CCN(Cc3ccccc3)CC2)cc1	.	6	-13	-16	7643
O=S(=O)(Cc1ccccc1)N1CCCC(c2nc(-c3ccc(F)cc3)no2)C1 (centres undefined)	1	1	3	-4	21682*
CNC(=O)C(Sc1nc(C)nc2c1oc1ccccc12)C(C)=O (centres undefined)	3	2	0	-1	9843
O=C(Nc1ccccc1C(=O)Nc1ccc(Br)cn1)c1ccccc1Cl	.	-1	-3	0	6639
CCCCn1c(O)c(C(C)=NCCc2c[nH]c3ccccc23)c(=O)[nH]c1=O	8	-3	?	1	5010
Cc1ccc(Cn2ncc3c(NCCCN4CCOCC4)ncnc32)cc1	0	0	4	-2	3980
CCCN(CCC)C(C(=O)Nc1cccc(OC)c1)c1ccccc1 (centres undefined)	4	2	3	-4	22137*
CC(C)c1ccc(N(C(=O)c2ccco2)C(C(=O)NC2CCCC2)c2ccncc2)cc1 (centres undefined)	7	0	3	-2	4799
CCOC(=O)c1ccc(-n2c(N)c(C(=O)NCc3ccco3)sc2=S)cc1	4	2	0	-1	23235*
O=C(C[n+]1cccc(/C=N/O)c1)NC(=O)Nc1ccccc1	.	-1	-6	-2	6215
SMILES	3CLpro inhibitor	BoNT A protease	BoNT F protease	Anthrax LF prot	Bead autofluor
O=C(Nc1ccc(N2CCCCC2)cc1)c1ccc2c(c1)OCCO2	4	?	-2	-3	23082*
CCOc1ccc(-c2nc(C#N)c(N3CCN(CC)CC3)o2)cc1	0	?	0	-2	19650*
CN1C(=O)N(C)C(=O)C2(Cc3cc(N)ccc3N3CCN(c4ccccc4F)CC32)C1=O (centres undefined)	2	.	.	.	.
O=C(Nc1sc2c(c1C(=O)O)CCCCC2)c1cccs1	9	0	-1	0	4271
COc1cccc2[nH]c3c(N4CCC(C)CC4)ncnc3c12	3	0	-4	0	23249*
CCOC(=O)C1CCCN(C(=O)C(C)Oc2ccc(Cl)cc2Cl)C1 (centres undefined)	-7	?	4	1	22441*
CC(NC(=O)C(=O)NN=C1CCCCCC1)c1ccccc1 (centres undefined)	8	0	-1	2	3925
Cc1ccc(NC(=O)CN2C(=O)NC(C)(c3ccc4c(c3)OCO4)C2=O)cc1 (centres undefined)	.	1	0	-12	3559
Cc1cccc2[nH]c(SCC(=O)O)nc12	-2	0	-5	-1	4047
COc1ccc(C(=O)NC(=S)Nc2ccc(S(=O)(=O)Nc3cc(OC)nc(OC)n3)cc2)cc1	8	-7	-30	-4	3342
CC(C)CNS(=O)(=O)c1ccc2c(c1)OCCO2	-1	-2	0	-1	24162*
Cn1cccc1/C=N/NC(=O)Cc1cccs1	1	-1	?	43*	3872
COc1ccc(-n2nnnc2SCC(=O)NCCc2ccc(OC)c(OC)c2)cc1	3	0	6	-2	12386
C=C(C)C1CC=C(C)/C(=N/NC(=O)COc2ccc(C)cc2)C1 (centres undefined)	4	2	2	0	21182*
COC(=O)CSc1nnc(-c2ccncc2)o1	-2	?	19	3	16743*
COc1cccc2cc(-c3nc(-c4cccs4)cs3)c(=O)oc12	5	17	-2	13	3637
CN(C)C(=O)N1CCC(C(=O)NCc2ccccc2)CC1	-6	1	4	0	6437
COc1ccc(/C=C2\SC(=S)N(Cc3cccnc3)C2=O)cc1C	-3	38*	12	20	2712
Cc1c(NC(=S)NC(=O)Cc2ccccc2)cccc1C(=O)O	3	?	-1	-3	21800*
COc1ccc(-n2c(Cn3nc(C(F)(F)F)cc3C)n[nH]c2=S)cc1	1	0	5	1	2060
O=C(Nc1ccc2c(c1)OCO2)c1cc2ncc(Br)cn2n1	-3	0	-10	0	2539
O=C(Oc1ccccc1C(=O)N1CCOCC1)c1ccc(Br)cc1	-9	?	0	1	20205*
O=C(Nc1nc(-c2ccccc2)cs1)c1cccs1	-2	0	-6	-4	3095
CNC(=O)COC(=O)c1cc(=O)[nH]c2ccccc12	-2	0	-2	0	23831*
O=C(C[n+]1cc(Br)cc2ccccc21)c1ccc(Br)cc1	3	120*	-1	45*	6312
O=[N+]([O-])c1ccccc1Oc1cnc2ccccc2n1	4	0	-2	-2	1958
c1ccc(Cn2nnc3c(N4CCCC4)ncnc32)cc1	9	-1	-4	0	16477*
CCNC(=O)COc1cccc2ccccc12	0	-1	0	-1	21317*

From PubChem BioAssay
